Source: PubChem BioAssay
The list is not random: actives were taken first. Their share in the collection is about 4.5%.
GRK2 inh: blocks RNA aptamer binding to human GRK2 | inhibition of aptamer binding, % at 10 µM | AID 488847 | bead flow cytometry, FAM-aptamer displacement from GRK2 | 330,000 tested, 0.59% active;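 active = inhibition of aptamer binding above 40%, roughly 3 SD of noise, on plates passing a quality check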;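 also: median bead fluorescence of bound FAM aptamer so fluorescent compounds give negative values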
Rtt109 HAT inh: blocks Candida albicans Rtt109/Vps75 acetyltransferase activity | Q5AAJ8 | 330,000 tested, 0.16% active | inhibition, % at 34.9 µM | purified Rtt109/Vps75, ThioGlo CoA-SH fluorescence, 4 h | AID 540336;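 active = inhibition of at least 50% in every replicate; inconclusive = best replicate reaches 50% inhibition but some replicates fall short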
Target sequence (Q5AAJ8 whole entry, looked up): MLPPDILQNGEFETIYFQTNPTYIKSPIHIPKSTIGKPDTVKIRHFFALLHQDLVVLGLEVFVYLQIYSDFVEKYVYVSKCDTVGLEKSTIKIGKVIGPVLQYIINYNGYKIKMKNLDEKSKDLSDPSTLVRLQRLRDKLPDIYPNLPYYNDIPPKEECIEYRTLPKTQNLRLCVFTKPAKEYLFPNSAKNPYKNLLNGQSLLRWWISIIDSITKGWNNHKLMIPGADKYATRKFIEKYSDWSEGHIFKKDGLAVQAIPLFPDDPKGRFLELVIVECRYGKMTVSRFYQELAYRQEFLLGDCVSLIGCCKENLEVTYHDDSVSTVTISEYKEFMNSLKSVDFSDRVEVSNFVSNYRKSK
ALR inh: inhibitors of human sulfhydryl oxidase ALR; P55789; purified ALR, DTT oxidation, H2O2 HRP-luminol luminescence; inhibition, % (concentration not given with the values); 290,000 tested, 3.8% active;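 active = mean replicate inhibition above about 79%, with every replicate also reaching it, limit read from the data; inconclusive = only one of the two criteria met; inactive = mean below limit and not every replicate reaching it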
HDAC3 inhib: inhibitors of human histone deacetylase 3 | recombinant HDAC3, fluorogenic peptide/trypsin coupled, fluorescence | AID 2718 | 320,000 tested, 0.15% active | O15379 | inhibition, % at 8.3 µM; in the data active = inhibition above about 26%, passing the limit was not always enough; inconclusive = no clear call, values can overlap the other calls
Rce1 inh: inhibitors of yeast Ras-converting enzyme; calls only; Q03530; 290,000 tested, 0.27% active; yeast membranes, quenched prenylated peptide cleavage fluorescence;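 active = fall in fluorescence gain of 50% or more versus controls, with final raw signal at or below 3038400; inconclusive = same 50% fall but final raw signal above 3038400; inactive = fall in fluorescence gain under 50%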;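 also: plate controls were neutral control wells for no effect and wells lacking membranes for full effect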
Target sequence (Q03530 whole entry, looked up): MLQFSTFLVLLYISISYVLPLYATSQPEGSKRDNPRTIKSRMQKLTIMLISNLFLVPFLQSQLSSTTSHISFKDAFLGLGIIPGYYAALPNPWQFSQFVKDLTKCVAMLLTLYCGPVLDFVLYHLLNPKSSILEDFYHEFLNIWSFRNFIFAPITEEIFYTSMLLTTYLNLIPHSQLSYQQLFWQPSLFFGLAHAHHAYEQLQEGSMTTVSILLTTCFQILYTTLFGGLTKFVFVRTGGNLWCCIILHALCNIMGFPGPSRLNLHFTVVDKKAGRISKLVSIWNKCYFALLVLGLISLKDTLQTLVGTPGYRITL
Efflux pump mplx: inhibitors of Candida antifungal efflux pumps expressed in yeast. inhibition, % at 10 µM. 330,000 tested, 0.44% active. S. cerevisiae Candida pump triplex, Nile Red efflux;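 active = plate passing quality check with inhibition over a set limit, or well fluorescence over plate mean plus 4 SD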;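 also: Nile Red retained in pooled yeast measured as flow cytometry median fluorescence; 0% = buffer negative control and 100% = Enniatin B positive control; higher means more Nile Red kept so more efflux inhibition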
* = called active by the depositor; i = inactive; ? = inconclusive; . = not tested or not shown; + = active, no number.

SMILES	GRK2 inh	Rtt109 HAT inh	ALR inh	HDAC3 inhib	Rce1 inh	Efflux pump mplx
COc1ccc(CCC(=O)NNC(=O)Nc2cccc(Cl)c2)cc1	1.0	-17.2	-0.3	-7.4	i	-0.1
CS(=O)(=O)N1CCC(Oc2cccc(C(=O)NCCCC3CCCC3)c2)CC1	0.0	-3.0	-16.1	-1.5	i	1.3
CCN=c1scc(C)n1/N=C/c1cc(Br)c(O)c(Br)c1	2.0	16.2	69.7	-3.4	i	0.1
CCN(CC)c1ccc([C@H]2[C@@H]3CCCC[C@]3(O)CCN2CC(=O)NCc2ccco2)cc1	0.0	5.5	99.0*	0.6	i	0.0
CCCCNC(=O)c1cc2cc(CC)ccc2[nH]1	0.0	-0.7	-8.3	-17.0	i	0.1
COc1cccc2c1NC(C(=O)O)C1CC=CC21 (stereo not drawn)	100.0*	-2.9	81.3*	3.3	i	-0.1
CC1(C)CC(=O)C2=C(C1)Nc1cc3c(cc1C2c1ccc(F)cc1)OCO3 (stereo not drawn)	3.0	4.3	98.0*	-4.9	i	0.0
Nc1cccc2cnccc12	2.0	1.8	45.1	4.1	.	0.1
COc1cccc(C(=O)Nc2cc3c(cc2N2CCCC2)n(C)c(=O)n3C)c1	2.0	-2.5	99.2*	-6.9	i	0.3
CC(C)(C)OC(=O)C[C@H]1C/C=C\C[C@H](CC(=O)N[C@H](CO)Cc2ccccc2)C(=O)N[C@@H](Cc2ccccc2)COC1=O	8.0	7.2	0.1	-3.2	.	0.1
Cc1ccc(C)c(S(=O)(=O)N2CCC(c3nc4c(nnn4Cc4ccc(F)cc4)c(=O)[nH]3)CC2)c1	0.0	-1.1	.	9.2	.	-0.1
Cc1occc1C(=O)Nc1c(F)c(F)c(F)c(F)c1F	2.0	-2.0	97.5*	3.9	i	0.0
CCN=c1scc(-c2ccc3c(c2)NC(=O)CO3)n1N=C1CCCC1	0.0	9.7	90.6*	9.1	i	0.0
COc1ccc(Nc2nc(-c3cccs3)nc3ccccc23)cc1S(=O)(=O)N1CCOCC1	2.0	-1.7	-9.0	6.4	i	0.0
CC/C(=N\NS(=O)(=O)c1ccc(C)cc1)c1ccco1	4.0	-5.3	97.8*	16.3	i	-0.5
S=C1N(c2ccccc2)C(c2ccc(Br)cc2)N2CCCN12 (stereo not drawn)	2.0	.	-3.5	-7.6	i	0.1
CCOc1ccc(N(CC(=O)Nc2ccc(OC)cc2)C2=NC3CS(=O)(=O)CC3S2)cc1 (stereo not drawn)	0.0	-2.6	98.6*	.	i	0.1
COc1cccc(NC(=S)NCCN2CCOCC2)c1	2.0	0.4	-6.7	-2.3	i	0.2
CC1Sc2ccccc2N(CC(=O)N(C(C)C)C(C)C)C1=O (stereo not drawn)	5.0	51.0*	-4.2	-6.1	i	0.2
Cc1c(CCC(=O)NCCC(=O)O)c(=O)oc2c(C)c3oc4c(c3cc12)CCCC4	0.0	-4.8	97.9*	-19.4	i	-0.1
CCCCn1c(SCC(=O)Nc2ccc(OC)cc2)nc2ccc(N3CCOCC3)cc2c1=O	1.0	1.4	99.0*	4.6	i	-0.1
OC1CCN(Cc2cccc(Oc3ccccc3)c2)CC1	1.0	-38.9	97.8*	1.7	i	0.1
O=C(Nc1ccccc1N1CCCC1)C1CCN(C(=O)c2ccc(F)cc2)CC1	1.0	0.8	98.1*	-4.4	i	0.1
CC1(C)C[C@@H]1C(=O)N/C(=C\CCCCSC[C@H](N)C(=O)O)C(=O)O	2.0	0.0	-6.6	-2.6	.	0.0
CCc1ccccc1NC(=O)/C(=C/c1ccco1)c1ccccc1	0.0	-5.7	5.2	12.5	i	0.1
SMILES	GRK2 inh	Rtt109 HAT inh	ALR inh	HDAC3 inhib	Rce1 inh	Efflux pump mplx
CCOc1cc(C(=O)N(C)CC(=O)Nc2cccc(F)c2)ccc1OCC(=O)N1CCCCC1	3.0	-2.1	-1.7	-11.6	i	0.0
CCOC(=O)N1CCN(C(=O)CSCC(=O)Nc2nc(-c3ccc(-c4ccccc4)cc3)cs2)CC1	0.0	1.0	3.7	-6.0	i	0.5
CCOC(=O)c1cc(-c2ccccc2)n[nH]1	3.0	10.0	2.5	-4.4	i	0.0
CC(Oc1ccccc1)C(=O)N1CCN=C1SCc1ccc(F)cc1 (stereo not drawn)	0.0	-1.8	96.3*	5.3	i	0.0
CC[C@@H](C)[C@H](NC(=O)Cc1c(C)c2cc3c(C)c(C)oc3c(C)c2oc1=O)C(=O)O	0.0	4.8	5.3	0.5	i	-0.1
Cc1[nH]c2ccc(C(=O)Nc3ccncc3)cc2c1C	0.0	5.4	.	-2.7	i	0.0
Cn1nc(C(=O)Nc2ccccc2N2CCCC2)c2ccccc2c1=O	1.0	16.5	91.5*	2.3	i	0.0
COC(=O)c1ccn(CC(=O)NC2CCCCC2)n1	2.0	10.9	93.5*	2.8	i	0.3
Cc1ccc(-c2nc(NCCN(C)C)c3ccccc3n2)cc1	.	3.1	6.3	-1.1	i	0.0
Nc1ccc(Cc2ccc(N)c(C(=O)O)c2)cc1C(=O)O	2.0	8.6	3.7	-21.9	+	-0.1
Cc1ccc(NC(=O)CSc2nc3ccccc3c(=O)n2CCCN2CCCCC2)cc1C	0.0	25.8	98.2*	3.1	i	0.1
COC(=O)/C=C1/S/C(=N/NC(=O)c2ccc(OC)cc2)NC1=O	0.0	4.2	6.1	2.8	i	0.0
C=CCN1C(=O)C2C(C(=O)NC3CCCC3)C3C=CC2(O3)C1C(=O)NC1CCCC1 (stereo not drawn)	0.0	0.9	3.6	?	i	-0.2
CCN(CC)c1ccc(CNc2nc3ccccc3n2CCN2CCOCC2)cc1	2.0	-5.2	98.4*	11.8	i	0.0
Cc1nn(-c2ccccc2)cc1/C=N/NC(N)=S	0.0	.	96.9*	5.3	i	0.0
C=CCSc1nc(N)c(NC(=O)c2ccco2)c(=O)[nH]1	2.0	16.3	-0.5	0.2	.	0.0
Cc1ccc(-c2n[nH]c(=S)n2/N=C/C=C/c2ccccc2[N+](=O)[O-])cc1	0.0	1.3	1.8	-1.7	i	-0.1
CN(C)C(=O)c1ccc(NC(=O)c2cccc(S(=O)(=O)N3CCCCCC3)c2)cc1	0.0	5.7	-5.2	-2.1	.	0.0
CCOC(=O)C1=CN(C(C)C)CCC1=O	.	-9.0	.	.	.	.
CCN(CCCNC(=O)CN(C)S(=O)(=O)c1cccc2nsnc12)c1ccccc1	0.0	-2.8	95.3*	-1.1	i	0.0
N#Cc1nc(-c2ccco2)oc1N1CCCC1	1.0	3.3	-18.0	-10.1	i	0.1
O=S(=O)(NC1=NCCCCC1)c1ccc2sc(NS(=O)(=O)c3ccc4ccccc4c3)nc2c1	12.0	8.9	87.2*	-6.8	i	0.0
CCOC(=O)c1c(C)[nH]c(C2=NNC(=NC3CC3)SC2)c1C	3.0	70.7*	97.5*	4.6	.	0.0
